From PubChem BioAssay AID1159580 (chemical genetic matrix, 2015)
Among all 5,500 compounds or so, about 2,000 (36%) were called active. Another 18% or so got no clear call; they are omitted. This is one part of the list. A number with no mark means an inactive call. Rule as the data show it: active = normalized growth mostly below about 0.91 (no sharp cut-off); inconclusive = no clear call, values can overlap the other calls; inactive = mostly above about 0.92.

Test: chemical genetic growth profiling, strain panel (AID 1159580);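 also: tested at 20 µM; growth read once vehicle control cultures reached saturation at 30 °C; 1 = growth at the plate median or of vehicle wells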
Settings: growth OD
[1] = S. cerevisiae deletion strains, locus YDL101C, strain DUN1, stronger effect = lower value
[2] = S. cerevisiae deletion strains, locus YHR030C, strain SLT2, stronger effect = lower value

For `CCn1nc(C)cc1C(=O)Sc1cccc(Br)c1`, which normalized growth (S. cerevisiae deletion strains, locus YAR019C, strain CDC15, stronger effect = lower value) is on record?
Its normalized growth is 0.917.

And the normalized growth (S. cerevisiae deletion strains, locus YBL105C, strain PKC1, stronger effect = lower value)?
The normalized growth was 0.934.

What about the normalized growth (S. cerevisiae deletion strains, locus YBR135W, strain CKS1, stronger effect = lower value) of the same compound?
The normalized growth was 0.91.

What about the normalized growth (S. cerevisiae deletion strains, locus YBR136W, strain MEC1, stronger effect = lower value) of the same compound?
Its normalized growth is 0.942.

And the normalized growth (S. cerevisiae deletion strains, locus YBR160W, strain CDC28, stronger effect = lower value)?
Its normalized growth is 0.924.

What about the normalized growth (S. cerevisiae deletion strains, locus YDL017W, strain CDC7, stronger effect = lower value) of the same compound?
Its normalized growth is 0.935.

What about the normalized growth (S. cerevisiae deletion strains, locus YDL028C, strain MPS1, stronger effect = lower value) of the same compound?
The normalized growth was 0.924.

And the normalized growth [1]?
Its normalized growth is 0.951.

And the normalized growth (S. cerevisiae deletion strains, locus YDL108W, strain KIN28, stronger effect = lower value)?
The normalized growth was 0.93.

What about the normalized growth (S. cerevisiae deletion strains, locus YDL132W, strain cdc53, stronger effect = lower value) of the same compound?
Its normalized growth is 0.922.

What about the normalized growth (S. cerevisiae deletion strains, locus YDL214C, strain PRR2, stronger effect = lower value) of the same compound?
Its normalized growth is 0.706.

What about the normalized growth (S. cerevisiae deletion strains, locus YDR052C, strain DBF4, stronger effect = lower value) of the same compound?
The normalized growth was 0.971.

And the normalized growth (S. cerevisiae deletion strains, locus YDR054C, strain cdc34, stronger effect = lower value)?
The normalized growth was 0.885.

And the normalized growth (S. cerevisiae deletion strains, locus YDR226W, strain ADK1, stronger effect = lower value)?
The normalized growth was 0.925.

What about the normalized growth (S. cerevisiae deletion strains, locus YDR477W, strain SNF1, stronger effect = lower value) of the same compound?
The normalized growth was 0.65 (active).

And the normalized growth (S. cerevisiae deletion strains, locus YER123W, strain YCK3, stronger effect = lower value)?
Its normalized growth is 0.592 (active).

What about the normalized growth (S. cerevisiae deletion strains, locus YER133W, strain GLC7, stronger effect = lower value) of the same compound?
Its normalized growth is 0.784.

And the normalized growth (S. cerevisiae deletion strains, locus YFL009W, strain cdc4, stronger effect = lower value)?
The normalized growth was 0.883 (active).

And the normalized growth (S. cerevisiae deletion strains, locus YFL029C, strain CAK1, stronger effect = lower value)?
Its normalized growth is 0.904.

And the normalized growth (S. cerevisiae deletion strains, locus YFR003C, strain YPI1, stronger effect = lower value)?
Its normalized growth is 0.932.

What about the normalized growth (S. cerevisiae deletion strains, locus YFR019W, strain FAB1, stronger effect = lower value) of the same compound?
The normalized growth was 0.737 (active).

What about the normalized growth (S. cerevisiae deletion strains, locus YFR028C, strain CDC14, stronger effect = lower value) of the same compound?
Its normalized growth is 0.933.

What about the normalized growth (S. cerevisiae deletion strains, locus YGR040W, strain KSS1, stronger effect = lower value) of the same compound?
Its normalized growth is 0.747.

What about the normalized growth (S. cerevisiae deletion strains, locus YGR052W, strain FMP48, stronger effect = lower value) of the same compound?
Its normalized growth is 0.725.

And the normalized growth (S. cerevisiae deletion strains, locus YGR092W, strain DBF2, stronger effect = lower value)?
Its normalized growth is 0.332 (active).

And the normalized growth [2]?
The normalized growth was 0.613 (active).

And the normalized growth (S. cerevisiae deletion strains, locus YHR079C, strain IRE1, stronger effect = lower value)?
Its normalized growth is 0.476 (active).

And the normalized growth (S. cerevisiae deletion strains, locus YHR082C, strain KSP1, stronger effect = lower value)?
Its normalized growth is 0.626.

And the normalized growth (S. cerevisiae deletion strains, locus YHR205W, strain SCH9, stronger effect = lower value)?
The normalized growth was 0.527 (active).

And the normalized growth (S. cerevisiae deletion strains, locus YIL147C, strain SLN1, stronger effect = lower value)?
Its normalized growth is 0.933.

What about the normalized growth (S. cerevisiae deletion strains, locus YJL095W, strain BCK1, stronger effect = lower value) of the same compound?
The normalized growth was 0.551.

And the normalized growth (S. cerevisiae deletion strains, locus YJL128C, strain PBS2, stronger effect = lower value)?
Its normalized growth is 0.913.

And the normalized growth (S. cerevisiae deletion strains, locus YJL157C, strain FAR1, stronger effect = lower value)?
The normalized growth was 0.638 (active).

And the normalized growth (S. cerevisiae deletion strains, locus YJR016C, strain ILV3, stronger effect = lower value)?
Its normalized growth is 0.921.

And the normalized growth (S. cerevisiae deletion strains, locus YJR066W, strain TOR1 (second series), stronger effect = lower value)?
The normalized growth was 0.227 (active).

And the normalized growth (S. cerevisiae deletion strains, locus YJR066W, strain TOR1, stronger effect = lower value)?
The normalized growth was 0.543.

What about the normalized growth (S. cerevisiae deletion strains, locus YKL048C, strain ELM1, stronger effect = lower value) of the same compound?
Its normalized growth is 0.924.

What about the normalized growth (S. cerevisiae deletion strains, locus YKL067W, strain YNK1, stronger effect = lower value) of the same compound?
Its normalized growth is 0.714 (active).

What about the normalized growth (S. cerevisiae deletion strains, locus YKL101W, strain HSL1, stronger effect = lower value) of the same compound?
The normalized growth was 0.786.

And the normalized growth (S. cerevisiae deletion strains, locus YKL193C, strain SDS22, stronger effect = lower value)?
The normalized growth was 0.927.

And the normalized growth (S. cerevisiae deletion strains, locus YKL203C, strain TOR2, stronger effect = lower value)?
The normalized growth was 0.746.

And the normalized growth (S. cerevisiae deletion strains, locus YLR113W, strain HOG1, stronger effect = lower value)?
Its normalized growth is 0.461 (active).

And the normalized growth (S. cerevisiae deletion strains, locus YLR133W, strain CKI1, stronger effect = lower value)?
Its normalized growth is 0.724 (active).

And the normalized growth (S. cerevisiae deletion strains, locus YLR403W, strain SFP1, stronger effect = lower value)?
Its normalized growth is 0.566 (active).

And the normalized growth (S. cerevisiae deletion strains, locus YML070W, strain DAK1, stronger effect = lower value)?
The normalized growth was 0.727.

And the normalized growth (S. cerevisiae deletion strains, locus YMR001C, strain CDC5, stronger effect = lower value)?
The normalized growth was 0.904.

And the normalized growth (S. cerevisiae deletion strains, locus YMR205C, strain PFK2 (second series), stronger effect = lower value)?
Its normalized growth is 0.819.

What about the normalized growth (S. cerevisiae deletion strains, locus YMR277W, strain FCP1, stronger effect = lower value) of the same compound?
Its normalized growth is 0.914.

And the normalized growth (S. cerevisiae deletion strains, locus YNL006W, strain LST8, stronger effect = lower value)?
Its normalized growth is 0.917.

What about the normalized growth (S. cerevisiae deletion strains, locus YNL020C, strain ARK1, stronger effect = lower value) of the same compound?
The normalized growth was 0.697 (active).

And the normalized growth (S. cerevisiae deletion strains, locus YNL161W, strain CBK1, stronger effect = lower value)?
The normalized growth was 0.937.

What about the normalized growth (S. cerevisiae deletion strains, locus YNL183C, strain NPR1, stronger effect = lower value) of the same compound?
Its normalized growth is 0.629.

What about the normalized growth (S. cerevisiae deletion strains, locus YNL207W, strain RIO2, stronger effect = lower value) of the same compound?
Its normalized growth is 0.918.

And the normalized growth (S. cerevisiae deletion strains, locus YNL222W, strain SSU72, stronger effect = lower value)?
The normalized growth was 0.917.

And the normalized growth (S. cerevisiae deletion strains, locus YNL307C, strain MCK1 (second series), stronger effect = lower value)?
The normalized growth was 0.601 (active).

What about the normalized growth (S. cerevisiae deletion strains, locus YOL078W, strain AVO1, stronger effect = lower value) of the same compound?
Its normalized growth is 0.91.

And the normalized growth (S. cerevisiae deletion strains, locus YOL136C, strain PFK27, stronger effect = lower value)?
The normalized growth was 0.701.

And the normalized growth (S. cerevisiae deletion strains, locus YOR061W, strain CKA2, stronger effect = lower value)?
Its normalized growth is 0.662 (active).

What about the normalized growth (S. cerevisiae deletion strains, locus YOR119C, strain RIO1, stronger effect = lower value) of the same compound?
The normalized growth was 0.741.

What about the normalized growth (S. cerevisiae deletion strains, locus YOR231W, strain MKK1, stronger effect = lower value) of the same compound?
The normalized growth was 0.486 (active).

And the normalized growth (S. cerevisiae deletion strains, locus YOR329C, strain SCD5, stronger effect = lower value)?
Its normalized growth is 0.935.

What about the normalized growth (S. cerevisiae deletion strains, locus YPL031C, strain PHO85, stronger effect = lower value) of the same compound?
The normalized growth was 0.619 (active).

And the normalized growth (S. cerevisiae deletion strains, locus YPL153C, strain RAD53, stronger effect = lower value)?
Its normalized growth is 0.551 (active).

And the normalized growth (S. cerevisiae deletion strains, locus YPL204W, strain HRR25, stronger effect = lower value)?
Its normalized growth is 0.676.

And the normalized growth (S. cerevisiae deletion strains, locus YPL209C, strain IPL1, stronger effect = lower value)?
The normalized growth was 0.936.

What about the normalized growth (S. cerevisiae deletion strains, locus YPL256C, strain CLN2, stronger effect = lower value) of the same compound?
The normalized growth was 0.634 (active).

What about the normalized growth (S. cerevisiae deletion strains, locus YPR025C, strain CCL1, stronger effect = lower value) of the same compound?
The normalized growth was 0.935.

What about the normalized growth (S. cerevisiae deletion strains, locus YPR106W, strain ISR1, stronger effect = lower value) of the same compound?
The normalized growth was 0.97.

And the normalized growth (S. cerevisiae deletion strains, locus YPR111W, strain DBF20, stronger effect = lower value)?
Its normalized growth is 0.955.

And the normalized growth (S. cerevisiae deletion strains, strain NNK1, stronger effect = lower value)?
Its normalized growth is 0.963.

What about the normalized growth (S. cerevisiae deletion strains, strain TSCII, stronger effect = lower value) of the same compound?
The normalized growth was 0.908.

Which normalized growth (S. cerevisiae deletion strains, locus YAL013W, strain DEP1, stronger effect = lower value) does the source give for `CCOC(=O)c1nnc2cc(C)nn2c1C` here?
The normalized growth was 0.981.

What about the normalized growth (S. cerevisiae deletion strains, locus YBR229C, strain ROT2, stronger effect = lower value) of the same compound?
The normalized growth was 1.01.

What about the normalized growth [1] of the same compound?
The normalized growth was 0.98.

And the normalized growth (S. cerevisiae deletion strains, locus YDR150W, strain NUM1, stronger effect = lower value)?
The normalized growth was 0.951.

And the normalized growth (S. cerevisiae deletion strains, locus YEL061C, strain CIN8, stronger effect = lower value)?
The normalized growth was 1.

What about the normalized growth (S. cerevisiae deletion strains, locus YGR078C, strain PAC10, stronger effect = lower value) of the same compound?
Its normalized growth is 1.

And the normalized growth [2]?
The normalized growth was 1.01.

And the normalized growth (S. cerevisiae deletion strains, locus YHR087W, strain rtc3, stronger effect = lower value)?
Its normalized growth is 1.

What about the normalized growth (S. cerevisiae deletion strains, locus YJR043C, strain POL32, stronger effect = lower value) of the same compound?
The normalized growth was 0.987.

And the normalized growth (S. cerevisiae deletion strains, locus YJR075W, strain HOC1, stronger effect = lower value)?
Its normalized growth is 1.03.

What about the normalized growth (S. cerevisiae deletion strains, locus YKL190W, strain CNB1, stronger effect = lower value) of the same compound?
Its normalized growth is 0.995.

And the normalized growth (S. cerevisiae deletion strains, locus YLR039C, strain RIC1, stronger effect = lower value)?
The normalized growth was 1.04.

And the normalized growth (S. cerevisiae deletion strains, locus YLR058C, strain SHM2 (second series), stronger effect = lower value)?
Its normalized growth is 1.01.

What about the normalized growth (S. cerevisiae deletion strains, locus YLR085C, strain ARP6, stronger effect = lower value) of the same compound?
The normalized growth was 1.

What about the normalized growth (S. cerevisiae deletion strains, locus YLR262C, strain YPT6, stronger effect = lower value) of the same compound?
The normalized growth was 1.06.

What about the normalized growth (S. cerevisiae deletion strains, locus YML094W, strain GIM5, stronger effect = lower value) of the same compound?
The normalized growth was 0.968.

And the normalized growth (S. cerevisiae deletion strains, locus YMR219W, strain ESC1, stronger effect = lower value)?
Its normalized growth is 1.

And the normalized growth (S. cerevisiae deletion strains, locus YMR263W, strain SAP30, stronger effect = lower value)?
The normalized growth was 0.95.

And the normalized growth (S. cerevisiae deletion strains, locus YMR307W, strain GAS1, stronger effect = lower value)?
The normalized growth was 0.989.

What about the normalized growth (S. cerevisiae deletion strains, locus YNL128W, strain TEP1, stronger effect = lower value) of the same compound?
The normalized growth was 1.01.

What about the normalized growth (S. cerevisiae deletion strains, locus YNL153C, strain GIM3, stronger effect = lower value) of the same compound?
The normalized growth was 0.988.

What about the normalized growth (S. cerevisiae deletion strains, locus YNL298W, strain CLA4 (second series), stronger effect = lower value) of the same compound?
Its normalized growth is 1.03.

And the normalized growth (S. cerevisiae deletion strains, locus YNL322C, strain KRE1, stronger effect = lower value)?
Its normalized growth is 1.

What about the normalized growth (S. cerevisiae deletion strains, locus YNR030W, strain Alg12, stronger effect = lower value) of the same compound?
Its normalized growth is 1.03.

What about the normalized growth (S. cerevisiae deletion strains, locus YPL055C, strain LGE1, stronger effect = lower value) of the same compound?
Its normalized growth is 0.923.

What about the normalized growth (S. cerevisiae deletion strains, locus YPL241C, strain CIN2, stronger effect = lower value) of the same compound?
Its normalized growth is 0.986.

What about the normalized growth (S. cerevisiae deletion strains, locus YPR135W, strain CTF4, stronger effect = lower value) of the same compound?
The normalized growth was 1.

And the normalized growth (S. cerevisiae strains, strain wild type, stronger effect = lower value)?
The normalized growth was 1.02.
